Results on eight compounds are retold here after PubChem BioAssay (NCI).

Among the test systems are SR leukemia; RPMI-8226 leukemia; OVCAR-8 ovarian; OVCAR-5 ovarian; OVCAR-4 ovarian; SK-OV-3 ovarian; IGROV1 ovarian; OVCAR-3 ovarian; HS 578T breast; NCI/ADR-RES ovarian; T-47D breast; BT-549 breast; MDA-MB-435 melanoma; SW-620 colon; MCF7 breast; HCT-116 colon; HCC-2998 colon; KM12 colon.
Holding throughout (assay): NCI-60 one-dose screen, 48 h (100 = growth as untreated, 0 = no growth, -100 = all killed)
Settings in all cases: 10 µM unless noted

The panel holds about 83,000 compounds, 20% with a hit somewhere; the sample as a whole holds those more often.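 Cells were grown in 96-well plates and exposed to the test compound at a single concentration for 48 hours; results are reported as percent growth, with values below 10 considered active.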 Unmarked numbers belong to inactive results. The source made the active and inactive calls.

Take `C#C[C@]1(O)CC[C@H]2[C@@H]3CC=C4c5sc(-c6ccccc6)nc5CC[C@]4(C)[C@H]3CC[C@@]21C`: the growth in the experiment on SR leukemia was 30.9%; in the experiment on RPMI-8226 leukemia, -12.6% (active); in the experiment on OVCAR-8 ovarian, 101%; in the experiment on OVCAR-5 ovarian, 85.6%; in the experiment on OVCAR-4 ovarian, 106%; with SK-OV-3 ovarian, 111%. Further, the growth with IGROV1 ovarian is 95.8%; with OVCAR-3 ovarian it was 106%; in the experiment with HS 578T breast, 62%; with NCI/ADR-RES ovarian, 94.4%; with T-47D breast, 92.7%; in the experiment with BT-549 breast, 86.2%. For the same compound, the growth in the experiment on MDA-MB-435 melanoma was 93.6%; in the experiment on SW-620 colon, 89.9%; in the experiment on MCF7 breast it was 51.2%; with HCT-116 colon, 78.2%; with HCC-2998 colon it was 97.4%; with KM12 colon, 78.9%.

With `COc1cccc2cc(N(C)c3nc(C)nc4c3CCC4)ccc12`, the growth was 9.67% (active) in the experiment on SR leukemia; 29.2% with RPMI-8226 leukemia; 10.5% in the experiment with OVCAR-8 ovarian; 52.2% in the experiment on OVCAR-5 ovarian; 47.1% in the experiment on OVCAR-4 ovarian; 19.5% with SK-OV-3 ovarian. Besides, the growth in the experiment on IGROV1 ovarian was 24.2%; in the experiment on OVCAR-3 ovarian it was -18.1% (active); with HS 578T breast, 17.9%; with NCI/ADR-RES ovarian it was 12.6%; with T-47D breast, 50.7%; in the experiment with BT-549 breast, 1.76% (active). Moreover, the growth in the experiment on MDA-MB-435 melanoma was -3.22% (active); in the experiment with SW-620 colon, 19.7%; in the experiment with MCF7 breast, 15.1%; with HCT-116 colon it was -14.2% (active); with HCC-2998 colon, 17.5%; in the experiment with KM12 colon it was 0.0953% (active).

For `C=CCNc1ccc2c3c(cccc13)C(=O)N(CC=C)C2=O`, the growth in the experiment with SR leukemia is 74.8%; with RPMI-8226 leukemia, 95.2%; in the experiment with OVCAR-8 ovarian, 96.3%; in the experiment with OVCAR-5 ovarian it was 92%; in the experiment on OVCAR-4 ovarian, 110%; in the experiment on SK-OV-3 ovarian it was 103%. The growth was 88.7% in the experiment on IGROV1 ovarian; 107% in the experiment on OVCAR-3 ovarian; 91.6% in the experiment on HS 578T breast; 92.8% in the experiment with NCI/ADR-RES ovarian; 83% in the experiment with T-47D breast; 98.4% with BT-549 breast. Besides, the growth in the experiment with MDA-MB-435 melanoma is 109%; in the experiment with SW-620 colon, 108%; with MCF7 breast, 34%; in the experiment on HCT-116 colon, 86.5%; in the experiment on HCC-2998 colon, 106%; in the experiment on KM12 colon, 101%.

Regarding `COc1ccc(-c2nc3cc(C(=O)NC4CCCCC4)ccc3n2C2CCCCC2)cc1`, the growth in the experiment with SR leukemia is 51.2%; in the experiment on RPMI-8226 leukemia, 79.2%; in the experiment on OVCAR-8 ovarian it was 107%; in the experiment with OVCAR-5 ovarian it was 85.6%; in the experiment on OVCAR-4 ovarian, 86.6%; in the experiment on SK-OV-3 ovarian, 98.7%. For the same compound, the growth with IGROV1 ovarian is 101%; in the experiment on OVCAR-3 ovarian it was 89.1%; in the experiment on HS 578T breast, 105%; in the experiment with NCI/ADR-RES ovarian it was 90.7%; with T-47D breast it was 87.6%; in the experiment with BT-549 breast, 94.9%. For the same compound, the growth in the experiment on MDA-MB-435 melanoma was 99.4%; in the experiment on SW-620 colon, 101%; with MCF7 breast it was 85.2%; with HCT-116 colon it was 87.1%; in the experiment with HCC-2998 colon, 91.8%; with KM12 colon, 68.6%.

As for `C=C(C[n+]1ccccc1)[C@@H]1CC[C@]2(C(=O)OC)CC[C@]3(C)[C@H](CC[C@@H]4[C@@]5(C)CCC(=O)C(C)(C)[C@@H]5CC[C@]43C)[C@@H]12`, the growth with SR leukemia was 84.8%; in the experiment with RPMI-8226 leukemia it was 52.3%; in the experiment on OVCAR-8 ovarian, 90.3%; in the experiment on OVCAR-5 ovarian it was 101%; in the experiment on OVCAR-4 ovarian, 55%; with SK-OV-3 ovarian, 99%. The growth was 64.2% in the experiment on IGROV1 ovarian; 58.9% in the experiment on OVCAR-3 ovarian; 87.9% in the experiment on HS 578T breast; 103% in the experiment with NCI/ADR-RES ovarian; 81.4% with T-47D breast; 72.8% in the experiment on BT-549 breast. Also, the growth with MDA-MB-435 melanoma is 77.6%; in the experiment with SW-620 colon it was 89%; in the experiment on MCF7 breast, 82.9%; in the experiment on HCT-116 colon, 96.9%; in the experiment on HCC-2998 colon, 90.9%; with KM12 colon, 78.4%.

In the case of `CCOC(=O)CC1CSC(N/N=C/c2ccc(O)cc2)=N1` (centres undefined), the growth with SR leukemia is 98.5%; in the experiment with RPMI-8226 leukemia, 104%; in the experiment with OVCAR-8 ovarian it was 103%; in the experiment on OVCAR-5 ovarian, 100%; in the experiment on OVCAR-4 ovarian, 108%; in the experiment on SK-OV-3 ovarian, 88.8%. The growth in the experiment on IGROV1 ovarian was 97.3%; in the experiment on OVCAR-3 ovarian it was 110%; with HS 578T breast it was 104%; with NCI/ADR-RES ovarian it was 108%; in the experiment with T-47D breast it was 93.2%; with BT-549 breast, 100%. Besides, the growth is 103% in the experiment on MDA-MB-435 melanoma; 98.1% in the experiment on SW-620 colon; 91% with MCF7 breast; 81.1% in the experiment with HCT-116 colon; 97.4% with HCC-2998 colon; 100% with KM12 colon.

Consider `CC1(C)CC[C@]2(CO)CC[C@]3(C)C(=CC[C@@H]4[C@@]5(C)CCNCC(C)(C)[C@@H]5CC[C@]43C)[C@@H]2C1`, for which the growth in the experiment on SR leukemia was -24.3% (active); with RPMI-8226 leukemia, -26.1% (active); in the experiment on OVCAR-8 ovarian, 87.4%; in the experiment with OVCAR-5 ovarian, 81.8%; in the experiment on OVCAR-4 ovarian it was 81%; in the experiment on SK-OV-3 ovarian it was 95.4%. Also, the growth is 95% in the experiment on IGROV1 ovarian; 89.5% in the experiment on OVCAR-3 ovarian; 96.7% with HS 578T breast; 91.9% in the experiment with NCI/ADR-RES ovarian; 56.3% in the experiment with T-47D breast; 90.1% in the experiment on BT-549 breast. The growth with MDA-MB-435 melanoma was 41.6%; in the experiment on SW-620 colon it was 21%; in the experiment on MCF7 breast it was 38.6%; in the experiment on HCT-116 colon, 55.5%; in the experiment on HCC-2998 colon, -60.8% (active); in the experiment on KM12 colon, 34.7%.

Turning to `Cn1cc(-c2csc(-c3cn(C)c4ccc(F)cc34)n2)c2cnccc21`, the growth in the experiment on SR leukemia was -21.5% (active); in the experiment with RPMI-8226 leukemia it was -38.4% (active); in the experiment on OVCAR-8 ovarian it was 5.3% (active); with OVCAR-5 ovarian, 25.6%; in the experiment on OVCAR-4 ovarian, 11.3%; in the experiment with SK-OV-3 ovarian it was 107%. Further, the growth in the experiment on IGROV1 ovarian is -24.7% (active); in the experiment on OVCAR-3 ovarian, -57.4% (active); in the experiment with HS 578T breast it was -34.2% (active); in the experiment on NCI/ADR-RES ovarian, 24.7%; in the experiment with T-47D breast it was -44.1% (active); in the experiment with BT-549 breast it was 84%. Further, the growth was -90.7% (active) in the experiment with MDA-MB-435 melanoma; -67.1% (active) in the experiment on SW-620 colon; -49.3% (active) with MCF7 breast; -90.3% (active) in the experiment on HCT-116 colon; -78.4% (active) in the experiment with HCC-2998 colon; 0.588% (active) in the experiment on KM12 colon.
